# About 900 (1.7%) of roughly 53,000 compounds showed an effect of 50% or more. The entries come from a sample that favours strong results as a whole.
# System: Mycobacterium tuberculosis
# Experiment: Cornell - Phenotypic assay to identify agents that inhibit growth of Mycobacterium tuberculosis
# Type: functional
# Set-up: scale not given: direction of the effect not stated beside the values
# Conditions: 10 mM as filed; unlikely as a test dose
row,SMILES,Percent Effect
1,O=C(Nc1nc2c(s1)CN(S(=O)(=O)C1CC1)CC2)c1cccc(Cl)c1,52.55%
2,O=C(c1ccc(COc2ccc(Cl)cc2)o1)N1N=CCC1(O)C(F)(F)F (configuration not stated),61.62%
3,CCCn1cc(-c2ccnc(NC3CCCc4ccccc43)n2)c(C)n1 (configuration not stated),106.6%
4,CN(c1ccc(CNc2ccc(Cl)cn2)cc1)S(C)(=O)=O,21.91%
5,CC(C)c1ccc(CN2CCN(C(=O)c3cc(C4CC4)[nH]n3)CC2)cc1,-22.19%
6,CCOCC(=O)Nc1cc(-c2cccc(F)c2F)n[nH]1,57.77%
7,O=c1c2ccccc2nc2n1C(CSc1ccc(Br)cc1)CN2 (configuration not stated),19.98%
8,CC(C)c1noc(CCCC(=O)Nc2cccc(F)c2)n1,-20.44%
9,c1ccc(-c2cc(CN3C[C@H]4CC[C@H]3C4)on2)cc1,18.4%
10,COc1ccc(C)cc1NC(=O)c1coc(C)n1,8.355%
11,Cn1ncc2c(NCCCOc3cccnc3)nc(C3CCCC3)nc21,-0.5342%
12,Cc1nccc(C2CN(Cc3ccc(-c4ccccc4C(=O)O)o3)C2)n1,19.38%
13,Cc1cnn(CC2CCCCN2C(=O)c2ccc3nncn3c2)c1 (configuration not stated),-11.21%
14,CC(C)c1nc(S(=O)(=O)Nc2ccnn2C2CCCC2)c[nH]1,106.1%
15,Oc1ccc(Cl)cc1CNCc1ccccc1C(F)(F)F,6.779%
16,Cc1noc(C)c1CN1CCOCC12CCN(c1nccs1)CC2.O=C(O)C(F)(F)F,-2.189%
17,CCOCCC1(CNC(=O)c2ccncc2)CCC1,19.62%
18,CNc1nc2c(s1)C(c1c(Cl)cccc1Cl)CC(=O)N2 (configuration not stated),107.9%
19,Cc1cccc(CNC(=O)NCC2CCN(Cc3ncc[nH]3)C2)c1 (configuration not stated),26.47%
20,CC1CN(c2ccc(NC(=O)Cn3cccn3)cc2)CCO1 (configuration not stated),-5.599%
21,CN(Cc1ccncn1)c1nccc(CCC(F)(F)F)n1,-20.7%
22,Cc1cnc(C)c(N2CCCC(CO)(Cc3ccccc3C)C2)n1 (configuration not stated),5.498%
23,CCN(CCn1c(=O)oc2ccccc21)CC1CCOCC1,48%

row,SMILES,Percent Effect
1,Cc1cc(N2CCC(C(=O)O)(n3ccc(C(C)(C)C)n3)CC2)nc(N)n1,5.557%
2,Cc1cc(NC(=O)CN2CCN(c3nccs3)C(C)C2)on1 (configuration not stated),22.95%
3,COc1cccc(CN2CCN(c3noc(C(C)C)n3)CC2)c1F,42.13%
4,Cl.NC1CCc2nc(-c3ccncc3)nc(Nc3cccc(F)c3)c2C1 (configuration not stated),61.47%
5,COc1ccc2[nH]c(CNc3cc(C4CCNCC4)nc(C)n3)cc2c1,70.58%
6,COc1ccc(-c2nc(CCNCc3ccncc3)co2)cc1,44.79%
7,COc1cccc(-c2nc(C)c(C(=O)N[C@@H](CCSC)C(=O)O)s2)c1,4.928%
8,COc1ccc(Oc2cncc(C3CCCN3C(C)=O)n2)cc1 (configuration not stated),-6.062%
9,COc1ccc(CN(C)CC(=O)Nc2ccc3[nH]c(=O)[nH]c3c2)cc1F,-12.93%
10,CCc1oc(C(=O)N(C)Cc2ccncc2)cc1CN(CC)CC,3.07%
11,CC(C)Nc1ncnc2c1CCN(C(=O)c1ccncc1F)CC2.O=C(O)C(F)(F)F,-9.598%
12,CNc1ncc(-c2csc(NC(=O)C[C@H]3COCCN3)n2)cn1.Cl,-17.99%
13,Cc1cnc(Nc2cccc(C3CCCN3Cc3cn(C)nc3C)n2)s1 (configuration not stated),23.5%
14,Cc1cc(NCc2ccccc2)nc2[nH]nc(N)c12,99.95%
15,COc1cccc(CN2CCCCCC2c2cccc(F)c2)c1O (configuration not stated),45.8%
16,CN1C[C@H](O)[C@]2(CCN(Cc3ccc(OC(F)(F)F)cc3)C2)S1(=O)=O,30.47%
17,CCCc1cncnc1N1CCC(NCc2ccncc2)CC1,-49.68%
18,Cc1cc(N2CCC(Cc3ccccc3)CC2)nc(-c2ccncc2)n1,82.9%
19,COCc1nc(CNc2cc(C)nc(N3CCCCC3)n2)no1,-11.46%
20,Cc1ccccc1C1CCCN1Cc1ccc(S(=O)(=O)N(C)C)o1 (configuration not stated),23.54%
21,Cc1nc2sccn2c1CN(CCCN(C)C)Cc1ccccn1.O=C(O)CC(O)(CC(=O)O)C(=O)O,51.28%
22,O=C(NC1CCCN(Cc2c(F)cccc2F)C1)c1cc[nH]n1 (configuration not stated),-25.78%
23,Cc1noc(-c2c[nH]nc2C2CCCN2C(=O)c2ccccc2)c1C (configuration not stated),-2.6%

row,SMILES,Percent Effect
1,Cc1cc(C(F)F)nn1C(C)C(=O)NCc1nccn1C (configuration not stated),-1.635%
2,CCOc1ccc(NC(=O)Cn2cc(I)cn2)cc1,8.752%
3,CCc1sc(-c2nnc(CNC(C)Cn3cccn3)o2)cc1C (configuration not stated),50.91%
4,CNc1nc2c(s1)C(c1ccc(F)cc1Cl)CC(=O)N2 (configuration not stated),32.27%
5,CNC(=O)c1cc(NC(=O)NC(C)CCc2cccn2C)ccc1F (configuration not stated),-1.57%
6,Cn1c(=O)c2c(c3ccccc31)OC(C)(C)CC2,17.08%
7,O=C(O)C(F)(F)F.O=C1N(CC2CC2)CCC12CCN(Cc1ccoc1)CC2,-1.631%
8,CC(C)c1cc(C(=O)NCC2CCCN(c3ncccn3)C2)n(C)n1 (configuration not stated),10.83%
9,COc1cccc2c1OCC(CNc1cc(N)nc(SC)n1)C2 (configuration not stated),106%
10,CC(C)CCN1C[C@H]2C[C@H](C(=O)Nc3cccnc3)[C@@H](C1)O2.O=C(O)C(F)(F)F.O=C(O)C(F)(F)F,18.07%
11,COCCn1ccc2c(C(=O)NC(C)C)cccc21,10.53%
12,Cc1cc(-c2ccccc2Cl)nc(N)n1,22.73%
13,CN(Cc1noc(-c2ccccc2)n1)C(=O)CSc1nnc(N)s1,-22.54%
14,CCC1CN(CCCNS(C)(=O)=O)c2ccccc2O1 (configuration not stated),99.54%
15,CCN(C(=O)c1cc(C)oc1C)C1CC1,4.626%
16,CCC1CNCc2cc3c(OC)ccc(OC)c3nc2O1 (configuration not stated),6.248%
17,Cc1cn2c(n1)CCC(NC(=O)c1oc(Br)cc1C)C2 (configuration not stated),-43.16%
18,N#Cc1ncn(CC(=O)Cc2c(F)cccc2Cl)n1,41.98%
19,c1cc(N2CCOCC(Cc3ccc4[nH]ccc4c3)C2)ncn1 (configuration not stated),9.694%
20,Cc1nc(CNC(=O)c2cc(Cn3ccnc3C(C)C)[nH]n2)sc1C,-7.755%
21,CC(C)CCc1noc(C[S+]([O-])CC(=O)NCc2ccccc2)n1 (configuration not stated),-9.037%

# Source: ChEMBL document CHEMBL3988442, “University of Dundee, Small-Polar-MMV Screening Library” (2021)
